Screens (PubChem)
Compounds with a hit are over-represented: about 11% of the library has one in this group of screens.
hNpr1 antagonist – antagonists of human natriuretic peptide receptor Npr1; P16066; HEK293 hNpr1 GloSensor cGMP, ANP-stimulated luminescence; Potency, µM (doses to about 46.3 µM), without a hit: at the top dose activity change, negative = inhibition, usual class: inhibitors; 76,000 compounds, 1.6% hits; calls by dose curve; note: nearly all actives have a fitted effect of over 60% in size
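Compound pre-incubated 30 min at room temperature on GloSensor-loaded HEK293 cells stably carrying hNpr1 and the pGS-40F cGMP biosensor. Stimulation uses hNppA at 0.1 nM final; luminescence is taken at baseline and 20 min post-agonist.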
HEK cytotox – kills HEK 293 cells | HEK 293 viability, ATP luminescence (CellTiter-Glo), 48-72 h | Potency, µM (series often up to 115 µM), without a hit: at the highest dose activity change, negative = cytotoxicity, most hits filed as inhibitors | 94,000 compounds, 6.6% hits | AID 1345083; note: nearly all actives have a fitted effect of over 60% in size
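Pintool-delivered compounds were incubated with HEK 293 cells (250 cells/well) at 37 degree Celsius for 48 or 72 hr. ATP-dependent luminescence (CellTiter-Glo) then reported remaining viable cells.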
NIH3T3 tox – cytotoxic compounds in NIH 3T3 cells; AID 1345082; NIH 3T3 viability, CellTiter-Glo ATP luminescence, 48-72 h; 94,000 compounds, 4.3% hits; Potency, µM (top dose mostly 96.7 µM), for inactives: at the highest dose activity change, negative = cytotoxicity, usual class: inhibitors; note: nearly all actives have a fitted effect of over 55% in size
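NIH 3T3 cells at 400 cells/well received 23 nL of compound by pintool and were incubated 48 or 72 h at 37 °C. Viability was read as ATP-coupled CellTiter-Glo luminescence.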
Luciferase inh – inhibitors of firefly (Photinus pyralis) luciferase; 76,000 compounds, 2.5% hits; Potency, µM (doses to about 115 µM), actives largely listed as inhibitors; P08659; purified P. pyralis luciferase, luminescence, biochemical; AID 1347043; note: nearly all actives have a fitted effect of over 65% in size
Target sequence (P08659 whole entry, looked up): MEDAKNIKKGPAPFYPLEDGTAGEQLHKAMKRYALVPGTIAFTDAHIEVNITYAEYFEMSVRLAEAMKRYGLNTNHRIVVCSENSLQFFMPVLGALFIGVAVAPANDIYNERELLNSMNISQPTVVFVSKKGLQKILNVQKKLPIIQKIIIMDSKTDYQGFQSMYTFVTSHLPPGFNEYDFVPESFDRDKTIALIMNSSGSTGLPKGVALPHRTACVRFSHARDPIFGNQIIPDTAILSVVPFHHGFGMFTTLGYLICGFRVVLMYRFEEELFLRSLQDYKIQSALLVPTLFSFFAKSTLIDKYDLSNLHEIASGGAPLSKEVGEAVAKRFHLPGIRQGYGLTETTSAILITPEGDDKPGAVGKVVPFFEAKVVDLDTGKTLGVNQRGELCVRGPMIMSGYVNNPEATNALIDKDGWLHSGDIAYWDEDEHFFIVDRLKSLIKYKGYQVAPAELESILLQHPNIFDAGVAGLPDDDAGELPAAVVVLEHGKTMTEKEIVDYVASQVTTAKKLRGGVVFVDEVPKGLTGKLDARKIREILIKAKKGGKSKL
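FLuc 10nM, D-luciferin 10uM, ATP 10uM, Mg acetate 10mM, Tris acetate pH 7.5, Tween/BSA; cpd qHTS; enzyme added last; CCD luminescence.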
Numbers without * were called inactive; i = inactive; ? = inconclusive; · = no result given; [ ] = remark or other dose. Unless noted, calls come from the whole dose curve; as a rule, active = well fitted curve in the direction sought with a large enough effect; inconclusive = small, poorly fitted or top-dose-only effect, or another doubt; inactive = no such curve, though single readings can be large; an effect the other way counts as inactive or inconclusive. % is set by controls: 0 for no effect and ±100 for the full control effect; potency is the fitted concentration of half-maximal effect.

SMILES	hNpr1 antagonist	HEK cytotox	NIH3T3 tox	Luciferase inh
O=C(NCCc1cnc[nH]1)[C@@H]1C[C@H]2C(=O)NCCCCCCN(S(=O)(=O)c3cccs3)[C@H]2C1	-1%	i	i	i
COC(=O)CNC(=O)c1ccc2oc(-c3cccnc3)nc2c1	·	-5%	-23%	·
O=C(Cc1ccccc1)Nc1ccc([C@@H](O)[C@H]2COCC(=O)N2Cc2ccccc2)cc1	2%[70.6 µM]	-13%[172 µM]	-18%[174 µM]	i
COc1ccc(-c2cc(-c3ccc(OC)c(OC)c3)cn3cncc23)cc1	-12%[70.6 µM]	71µM*	40µM*	i
C[C@@H](NC(=O)C1=C[C@@H](NC(=O)CC(C)(C)C)[C@@H](O)[C@H](O)C1)C(N)=O	3%[70.6 µM]	-1%[172 µM]	-3%[174 µM]	i
Cc1ccc(S(=O)(=O)N2CCCN(C)c3ccccc32)cc1C	-8%	?	?	i
COc1ccc(-n2nc(C)c(CCC(=O)N3CCOCC3)c2Oc2ccccc2F)cc1	3%	?	?	i
Cc1nnc(-c2cc(-c3ccc(CO)cc3)ccn2)n1Cc1ccncc1	1%[70.6 µM]	4%[172 µM]	?	i
COc1ccc(C2Cn3cnc(C(=O)N4CCC(C(=O)NCc5ccccc5)CC4)c3CO2)cc1 (stereo not given)	-4%	10%	i	i
C=CCn1cc2c3c(cccc31)[C@H](CC(C)C)N[C@H](C(=O)N1CCN(C)CC1)C2	-5%[70.6 µM]	79µM*	63µM*	i
COC(=O)[C@@H]1Cc2ncn(Cc3ccc(Cl)cc3)c2CN1CCCc1ccccc1	?	25µM*	-95%[138 µM]	i
COC(=O)C1=C(C)N(Cc2ccccc2F)C(=O)CC1c1ccc(F)cc1F (stereo not given)	-1%	?	?	i
COc1ccc(-c2cc(N3CCC(NC(=O)c4cccc(Br)c4)C3)n[nH]2)cc1 (stereo not given)	-14%	?	?	i
COc1ccc(Cl)cc1C(=O)N1CCCN(c2cc(-c3ccc(Br)cc3)[nH]n2)CC1	?	35µM*	32µM*	i
CC1=C[C@@H](CNC(=O)COCC(=O)O)[C@H](C(C)C)C[C@H]1CC(=O)N1CCCC1	2%[70.6 µM]	-9%[172 µM]	-17%[138 µM]	i
CC(C(=O)N1CCN(c2cc(-c3ccc(Cl)cc3)[nH]n2)CC1)c1ccccc1 (stereo not given)	0%	28µM*	?	i
CC1(c2ccccc2)N(Cc2ccccc2C#N)C(=O)OC12CCN(c1ccncc1)CC2 (stereo not given)	?	?	?	i
CSCC(=O)N1C[C@@H](NC(=O)Nc2ccc(F)cc2F)C[C@H]1C(=O)N[C@@H](Cc1cccs1)C(N)=O	2%	-9%	-2%	i
N#Cc1cccc(CN2C[C@H](O)C[C@H]2c2nc(-c3ccc4c(c3)OCO4)no2)c1	-6%[70.6 µM]	100µM*	?	?
COc1nc2c(cc1CNC(=O)CC1CC1)C(=O)N(C1CCCC1)C2	5%	i	-6%	i
COc1ccccc1Nc1ccnc(N2CCC(N[S+](=O)([O-])c3ccccc3)CC2)n1	·	32µM*	32µM*	·
COc1ccc(-c2nc(CC3CCN(C(=O)c4ccnn4C)C3)no2)cc1 (stereo not given)	?	?	?	i
COc1cccc(-c2cc(C3CCN(C(=O)Nc4ccc(C)cc4C)CC3)[nH]n2)c1	-19%	45µM*	?	i
O=C(OCc1ccccc1)N1CCOCC12CCN(Cc1cccnc1)CC2	-9%[70.6 µM]	?	?	i
COc1ccc(-c2noc([C@@H]3CCCN3C(=O)c3ccc(C)cc3)n2)cc1OC	4%	?	-29%	i
SMILES	hNpr1 antagonist	HEK cytotox	NIH3T3 tox	Luciferase inh
COc1ccc(NC(=O)N[C@@H]2C=C[C@@H](c3c(C)nn(-c4ccccn4)c3C)C2)cc1	-19%[70.6 µM]	71µM*	112µM*	?
Cc1nn2c(c1-c1ccccc1[S+](C)(=O)[O-])N(Cc1ccccc1)CCC2	-2%[70.6 µM]	?	10µM*	i
COCc1ccc2c(c1)c(OC(C)(C)C(=O)Nc1ccc(OC)cc1)nn2Cc1cccnc1	5%	-6%	?	i
COC[C@H]1NC(=O)CC[C@H]1C(=O)Nc1cccc(OC(F)(F)F)c1	7%	0%	-23%	i
O=C(Nc1ccc(Cl)cc1)NC1CCN(c2nccc(Nc3ccccc3F)n2)CC1	·	35µM*	40µM*	·
COc1ccccc1CC(=O)N1CC[C@@H]2NC(=O)[C@H]3C[C@H](NC(=O)C4CCC4)CN3C(=O)[C@H]21	-2%	0%	i	i
CC(c1ccc(F)cc1)N1Cc2cc(NC(=O)Cc3cccs3)ccc2OCC1=O (stereo not given)	?	40µM*	?	i
Fc1ccc(CN2CC[C@H](c3nc4ccc(C(F)(F)F)cc4[nH]3)C2)cc1F	?	10µM*	13µM*	i
